Measurements taken from article doi:10.1101/2024.03.05.583629.

biological target: pT7_6His-AlfaTag-ZIF268 (human, UniProt P18146 335-423); assay: PADIT-seq; details: dsDNA, one strand shown

Question: How did the binding signal turn out when “CTCGAGGATATCAAGATCTGGCCTCGGCAAGTGGGCGGGAACCTCTAGCTAGCCGACTCACTATAGGGATAATCGCCCTGAGCAAAGACC” was run?
Answer: 2.06 ± 0.0801 log2FC

Question: “CTCGAGGATATCAAGATCTGGCCTCGGCGCGTGGCGTGGAACCTCTAGCTAGCCGACTCACTATAGGGATAATCGCCCTGAGCAAAGACC” was tested. Which binding signal did it give?
Answer: 0.0995 ± 0.108 log2FC

Question: For “CTCGAGGATATCAAGATCTGGCCTCGGCGCGTGGTTCGGAACCTCTAGCTAGCCGACTCACTATAGGGATAATCGCCCTGAGCAAAGACC”, which binding signal is on record?
Answer: 0.121 ± 0.0856 log2FC

Question: “CTCGAGGATATCAAGATCTGGCCTCGGCCGCCCAGACGGAACCTCTAGCTAGCCGACTCACTATAGGGATAATCGCCCTGAGCAAAGACC” was tested. Which binding signal did it give?
Answer: 0.0722 ± 0.0958 log2FC

Question: Which binding signal does the source give for “CTCGAGGATATCAAGATCTGGCCTCGGCGCGTGGCGCGGAACCTCTAGCTAGCCGACTCACTATAGGGATAATCGCCCTGAGCAAAGACC” here?
Answer: 0.0413 ± 0.108 log2FC

Question: For “CTCGAGGATATCAAGATCTGGCCTCGGCCCGTGGGCGGGAACCTCTAGCTAGCCGACTCACTATAGGGATAATCGCCCTGAGCAAAGACC”, which binding signal is on record?
Answer: 3.06 ± 0.0841 log2FC

Question: “CTCGAGGATATCAAGATCTGGCCTCGGCCGCCCACAGGGAACCTCTAGCTAGCCGACTCACTATAGGGATAATCGCCCTGAGCAAAGACC” was tested. Which binding signal did it give?
Answer: 0.494 ± 0.158 log2FC

Question: With “CTCGAGGATATCAAGATCTGGCCTCGGCGCGGAGGCGGGAACCTCTAGCTAGCCGACTCACTATAGGGATAATCGCCCTGAGCAAAGACC” as the sequence, how does the binding signal read?
Answer: 1.88 ± 0.11 log2FC

Question: For “CTCGAGGATATCAAGATCTGGCCTCGGCCGCGGTCGCGGAACCTCTAGCTAGCCGACTCACTATAGGGATAATCGCCCTGAGCAAAGACC”, which binding signal is on record?
Answer: 0.00429 ± 0.0911 log2FC

Question: With “CTCGAGGATATCAAGATCTGGCCTCGGCCGCCCACCTGGAACCTCTAGCTAGCCGACTCACTATAGGGATAATCGCCCTGAGCAAAGACC” as the sequence, how does the binding signal read?
Answer: 0.259 ± 0.108 log2FC

Question: “CTCGAGGATATCAAGATCTGGCCTCGGCGCGTGGTAGGGAACCTCTAGCTAGCCGACTCACTATAGGGATAATCGCCCTGAGCAAAGACC” was tested. Which binding signal did it give?
Answer: 0.402 ± 0.089 log2FC

Question: Which binding signal does the source give for “CTCGAGGATATCAAGATCTGGCCTCGGCTGGTGGGCGGGAACCTCTAGCTAGCCGACTCACTATAGGGATAATCGCCCTGAGCAAAGACC” here?
Answer: 1.81 ± 0.0735 log2FC

Question: With “CTCGAGGATATCAAGATCTGGCCTCGGCCGCCCAAGGGGAACCTCTAGCTAGCCGACTCACTATAGGGATAATCGCCCTGAGCAAAGACC” as the sequence, how does the binding signal read?
Answer: 0.0235 ± 0.109 log2FC

Question: “CTCGAGGATATCAAGATCTGGCCTCGGCCTGTGGGCGGGAACCTCTAGCTAGCCGACTCACTATAGGGATAATCGCCCTGAGCAAAGACC” was tested. Which binding signal did it give?
Answer: 2.23 ± 0.0754 log2FC

Question: Which binding signal does the source give for “CTCGAGGATATCAAGATCTGGCCTCGGCACCTGGGCGGGAACCTCTAGCTAGCCGACTCACTATAGGGATAATCGCCCTGAGCAAAGACC” here?
Answer: 0.068 ± 0.0997 log2FC

Question: “CTCGAGGATATCAAGATCTGGCCTCGGCGCGTGGGATGGAACCTCTAGCTAGCCGACTCACTATAGGGATAATCGCCCTGAGCAAAGACC” was tested. Which binding signal did it give?
Answer: 2.17 ± 0.107 log2FC

Question: Which binding signal does the source give for “CTCGAGGATATCAAGATCTGGCCTCGGCGTTCCACGCGGAACCTCTAGCTAGCCGACTCACTATAGGGATAATCGCCCTGAGCAAAGACC” here?
Answer: 0.016 ± 0.0847 log2FC

Question: “CTCGAGGATATCAAGATCTGGCCTCGGCGCGTGGGTGGGAACCTCTAGCTAGCCGACTCACTATAGGGATAATCGCCCTGAGCAAAGACC” was tested. Which binding signal did it give?
Answer: 4.08 ± 0.0892 log2FC

Question: How did the binding signal turn out when “CTCGAGGATATCAAGATCTGGCCTCGGCGCGTGGGGAGGAACCTCTAGCTAGCCGACTCACTATAGGGATAATCGCCCTGAGCAAAGACC” was run?
Answer: 0.871 ± 0.0966 log2FC

Question: “CTCGAGGATATCAAGATCTGGCCTCGGCGCGTGGAGGGGAACCTCTAGCTAGCCGACTCACTATAGGGATAATCGCCCTGAGCAAAGACC” was tested. Which binding signal did it give?
Answer: 0.222 ± 0.116 log2FC

Question: For “CTCGAGGATATCAAGATCTGGCCTCGGCCGCCCACGTGGAACCTCTAGCTAGCCGACTCACTATAGGGATAATCGCCCTGAGCAAAGACC”, which binding signal is on record?
Answer: 1.68 ± 0.0823 log2FC

Question: With “CTCGAGGATATCAAGATCTGGCCTCGGCCGCCCATACGGAACCTCTAGCTAGCCGACTCACTATAGGGATAATCGCCCTGAGCAAAGACC” as the sequence, how does the binding signal read?
Answer: 0.364 ± 0.092 log2FC

Question: How did the binding signal turn out when “CTCGAGGATATCAAGATCTGGCCTCGGCCGCCCACGAGGAACCTCTAGCTAGCCGACTCACTATAGGGATAATCGCCCTGAGCAAAGACC” was run?
Answer: 0.778 ± 0.094 log2FC

Question: For “CTCGAGGATATCAAGATCTGGCCTCGGCCGCCCACGGGGAACCTCTAGCTAGCCGACTCACTATAGGGATAATCGCCCTGAGCAAAGACC”, which binding signal is on record?
Answer: 1.11 ± 0.0917 log2FC

Question: With “CTCGAGGATATCAAGATCTGGCCTCGGCGCGTGGCCCGGAACCTCTAGCTAGCCGACTCACTATAGGGATAATCGCCCTGAGCAAAGACC” as the sequence, how does the binding signal read?
Answer: 0.0738 ± 0.102 log2FC

Question: For “CTCGAGGATATCAAGATCTGGCCTCGGCGCGTGGGAGGGAACCTCTAGCTAGCCGACTCACTATAGGGATAATCGCCCTGAGCAAAGACC”, which binding signal is on record?
Answer: 3.65 ± 0.0848 log2FC

Question: With “CTCGAGGATATCAAGATCTGGCCTCGGCCGCCCACCAGGAACCTCTAGCTAGCCGACTCACTATAGGGATAATCGCCCTGAGCAAAGACC” as the sequence, how does the binding signal read?
Answer: 0.0728 ± 0.0981 log2FC

Question: With “CTCGAGGATATCAAGATCTGGCCTCGGCGCGTGGGGGGGAACCTCTAGCTAGCCGACTCACTATAGGGATAATCGCCCTGAGCAAAGACC” as the sequence, how does the binding signal read?
Answer: 1.28 ± 0.104 log2FC

Question: With “CTCGAGGATATCAAGATCTGGCCTCGGCGCGCCACGCGGAACCTCTAGCTAGCCGACTCACTATAGGGATAATCGCCCTGAGCAAAGACC” as the sequence, how does the binding signal read?
Answer: 0.0182 ± 0.0932 log2FC

Question: Which binding signal does the source give for “CTCGAGGATATCAAGATCTGGCCTCGGCCGCCCCCGCGGAACCTCTAGCTAGCCGACTCACTATAGGGATAATCGCCCTGAGCAAAGACC” here?
Answer: 1.56 ± 0.0899 log2FC

Question: How did the binding signal turn out when “CTCGAGGATATCAAGATCTGGCCTCGGCCGCATGCGCGGAACCTCTAGCTAGCCGACTCACTATAGGGATAATCGCCCTGAGCAAAGACC” was run?
Answer: 0.0876 ± 0.0884 log2FC

Question: How did the binding signal turn out when “CTCGAGGATATCAAGATCTGGCCTCGGCGGATGGGCGGGAACCTCTAGCTAGCCGACTCACTATAGGGATAATCGCCCTGAGCAAAGACC” was run?
Answer: 0.0532 ± 0.0937 log2FC

Question: Which binding signal does the source give for “CTCGAGGATATCAAGATCTGGCCTCGGCCTCCCACGCGGAACCTCTAGCTAGCCGACTCACTATAGGGATAATCGCCCTGAGCAAAGACC” here?
Answer: 1.28 ± 0.0958 log2FC

Question: “CTCGAGGATATCAAGATCTGGCCTCGGCAGGTGGGCGGGAACCTCTAGCTAGCCGACTCACTATAGGGATAATCGCCCTGAGCAAAGACC” was tested. Which binding signal did it give?
Answer: 2.15 ± 0.0839 log2FC

Question: For “CTCGAGGATATCAAGATCTGGCCTCGGCGCGTGGTGGGGAACCTCTAGCTAGCCGACTCACTATAGGGATAATCGCCCTGAGCAAAGACC”, which binding signal is on record?
Answer: 0.205 ± 0.103 log2FC

Question: For “CTCGAGGATATCAAGATCTGGCCTCGGCGCGAGGGCGGGAACCTCTAGCTAGCCGACTCACTATAGGGATAATCGCCCTGAGCAAAGACC”, which binding signal is on record?
Answer: 0.751 ± 0.109 log2FC

Question: How did the binding signal turn out when “CTCGAGGATATCAAGATCTGGCCTCGGCCCCCCACGCGGAACCTCTAGCTAGCCGACTCACTATAGGGATAATCGCCCTGAGCAAAGACC” was run?
Answer: 0.155 ± 0.108 log2FC

Question: “CTCGAGGATATCAAGATCTGGCCTCGGCAGACCACGCGGAACCTCTAGCTAGCCGACTCACTATAGGGATAATCGCCCTGAGCAAAGACC” was tested. Which binding signal did it give?
Answer: 0.0219 ± 0.102 log2FC
